# Data as given in PubChem BioAssay AID1222 (Sanford-Burnham Center for Chemical Genomics, 2008).
# Fewer than 10 of roughly 190,000 compounds were called active. The list is a sample of the results. Measured potencies and affinities stand elsewhere. A number with no mark means an inactive call.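 Rule for the calls: active = EC50 below 50 µM in the dose-response confirmation; inactive = the rest.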
# Test: protection against thapsigargin-triggered cell killing – 384-well, CSM14.1, ATP luminescence, primary screen (AID 1222);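 note: death triggered by thapsigargin at about 15 µM added after 2 h compound pretreatment; cell ATP read after overnight thapsigargin exposure of roughly 18 to 22 hours; reference of the scale not given here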
# Settings: CSM14.1 thapsigargin-induced death rescue, at 20 µM, active compounds read high
row,Structure (SMILES),cellular ATP content (survival) [%]
1,Cc1ccc(-c2nc(CSCC(=O)N3CCN(c4ccccn4)CC3)c(C)o2)cc1,-0.2
2,COc1ccccc1OCc1ccc(C(=O)NCC(C)C)o1,2.9
3,COc1cccc(CN=C2Nc3ccccc3CS2)c1,0.2
4,O=C(Nc1cc(C(F)(F)F)ccc1N1CCOCC1)c1cccc(F)c1,0.4
5,O=C(Nc1ccccc1)c1nn(-c2ccccc2)c(=O)cc1C(F)(F)F,2
6,COc1ccccc1C(C)N(C)Cc1nc(COc2ccccc2)no1 (configuration not stated),-1.1
7,COc1ccc(CCN(Cc2cccs2)S(=O)(=O)c2ccc(S(=O)(=O)N3CCCCCC3)cc2)cc1OC,-1.5
8,CN1CCc2c(OCC(=O)N3N=C(c4cccs4)CC3c3ccc(F)cc3)cccc2C1=O (configuration not stated),1.4
9,O=C1c2cccc(OCC(=O)N3N=C(c4cccs4)CC3c3ccc(F)cc3)c2CCN1Cc1ccccc1 (configuration not stated),-2.7
10,CC(C)OP(=O)(OC(C)C)C(Nc1ccccc1)c1ccccc1C(F)(F)F (configuration not stated),2.8
11,CCOC(=O)c1c(NC(=O)C[n+]2ccc(N(C)C)cc2)sc(C)c1C,-2
12,Cn1cc(Cl)c(C(=O)NNC(=S)NC2CCCCC2)n1,1.1
13,COC(=O)c1sc2ccccc2c1-n1cccc1C(=O)C(=O)Nc1ccc(OC)cc1,4.6
14,COc1ccc(/C=C(/NC(=O)c2ccccc2)c2nc3ccc(Cl)cc3[nH]2)cc1OC,1.1
15,Cc1ccccc1NS(=O)(=O)c1cc(C(=O)N2CCc3ccccc3C2)ccc1C,0.4
16,CC(C)(C)C(=O)Nc1nc(=S)ss1,0
17,CCn1c(NCc2ccc3c(c2)OCO3)nc2ccccc21,-1
18,CCOC(=O)c1cnc(-n2nc(C)cc2C)nc1Nc1ccc2c(c1)OCO2,-1.2
19,CCn1cc(C(=O)O)c(=O)c2cc(S(=O)(=O)N(C)C)ccc21,-1.2
20,O=C(Nc1ccc(N2CCOCC2)cc1)c1ccc(Cl)nc1,-0.7
21,CCOc1ccccc1NC(=O)COC(=O)C(CC)c1ccccc1 (configuration not stated),0.7

row,Structure (SMILES),cellular ATP content (survival) [%]
1,CCCCP(=O)(CCCC)c1ccccc1C(=O)O,-0.7
2,O=C(OCc1cc(=O)n2c(n1)sc1ccccc12)c1ccc(O)cc1O,-1.2
3,COc1ccc(NC(=S)Nc2ccc(S(N)(=O)=O)cc2)c(OC)c1,-0.3
4,CC(=O)c1c(C)nc2ccc(Br)cc2c1C(=O)O,0.7
5,COc1cccc(C2CC(c3cccs3)=NN2C(=S)Nc2ccccc2)c1OC (configuration not stated),2.5
6,COc1ccc(S(=O)(=O)N2CCC(C(=O)N3CCc4ccccc4C3)CC2)cc1Cl,0.7
7,CCOC(=O)c1cc2c(=O)n3ccccc3nc2n(Cc2ccccc2Cl)c1=N,-1.3
8,CCCCNS(=O)(=O)c1ccc(S(=O)(=O)NCc2ccncc2)cc1,-1.8
9,Cc1nc(N2CCC(C(N)=O)CC2)c2c(-c3cccs3)csc2n1,-2.2
10,CCOC(=O)C1=C(C)Nc2ccccc2N=C1NC(=O)CCCN1C(=O)c2ccccc2C1=O,-1.5
11,COc1cc([N+](=O)[O-])ccc1NC(=O)c1cccc(NC(=O)C(C)C)c1,2.2
12,COC(=O)C1=NN(C(C)=O)C2(CC(=O)N(c3cccc(C)c3)C2=O)C1 (configuration not stated),-0.1
13,CCN(C(=O)COc1ccccc1)C1CCCCC1,-1.5
14,O=C(Nc1nnc(-c2ccco2)o1)c1ccc2ccccc2c1,11.1
15,Cc1cc(NC(=O)CCC(=O)N(CC(=O)NC2CCCC2)c2ccccc2)no1,0.5
16,O=c1cc(COn2nnc3ccc(C(F)(F)F)cc32)nc2sccn12,-1.8
17,O=C(Nc1ccc2nc(-c3cccnc3)[nH]c2c1)C12CC3CC(CC(C3)C1)C2,-3.6
18,c1ccc(-c2nccc(-c3ccc(-n4cnc5ccccc54)cc3)n2)cc1,-0.9
19,Cc1ccc(/C(O)=C2\C(=O)C(=O)N(CCc3c[nH]c4ccccc34)C2c2cccnc2)cc1 (configuration not stated),1.1
20,CCN1C(=O)/C(=C/c2ccc(N3CCCC3)cc2)NC1=S,0.3
21,CCCN1C(=O)/C(=C/c2ccc(N3CCCC3)c(C)c2)NC1=S,-2

row,Structure (SMILES),cellular ATP content (survival) [%]
1,O=C(COC(=O)CCNS(=O)(=O)c1ccc2c(c1)OCCO2)NC1CCCc2ccccc21 (configuration not stated),-0.1
2,CCc1nnc(NC(=O)CCC(=O)NC2CCCCC2)s1,-0.3
3,CCCCNC(=O)Cc1ccc(Br)cc1,0.7
4,CC1CCC2C(=O)N(c3ccc(Cc4ccncc4)cc3)C(=O)C2C1 (configuration not stated),0.4
5,CC1(C(=O)NCCN2CCOCC2)C=CC2(CCCCC2)N1C(=O)c1ccccc1 (configuration not stated),-4.5
6,CC(=O)OCc1cc(-c2nn(C)c(=O)c3ccccc23)ccc1C,1.5
7,O=C(N/N=C/c1ccccc1OC(F)F)C1=COCCO1,0.4
8,O=S1(=O)C=CC(Sc2nc3ccccc3[nH]2)C1 (configuration not stated),7.3
9,Cc1ccc(S(=O)(=O)N2CCN(C(C)CC(=O)O)CC2)cc1 (configuration not stated),-0.8
10,O=C(OCCCC(=O)N1CCOCC1)c1ccccc1,-1
11,COc1cc(CN(C(=S)NCC(=O)NC2CCCC2)C2CCCC2)cc(OC)c1OC,0.8
12,CCOc1ccc(Nc2nc(Cc3nnc(SCC(=O)NC4CCCCC4)n3C)cs2)cc1,-0.1
13,COc1ccc(C(=O)OCC(=O)N(C)C2CCS(=O)(=O)C2)cc1S(=O)(=O)N1CCCc2ccccc21 (configuration not stated),1.7
14,COc1ccc2c(c1)N(C(=O)CSc1n[nH]c(C)n1)C(C)(C)C=C2C,5.3
15,COc1ccc(/C=C/C(=O)OCC(=O)Nc2cc(C(F)(F)F)ccc2Cl)cc1,-2.1
16,Cc1cc(C)c(C(=O)CN2C(=O)NC3(CCCCC3)C2=O)cc1C,-0.6
17,COc1ccc(S(=O)(=O)Oc2cccc(/C=N/N=C3/NC(=O)C(CC(=O)O)S3)c2)cc1 (configuration not stated),7.5
18,CCCN1CCC(NC(=O)Nc2cc(Cl)ccc2OC)CC1,0.1
19,CC(=O)N1CCN(c2ccc([N+](=O)[O-])c(NCc3cccnc3)c2)CC1,-0.8
20,N#Cc1cc(-c2ccccc2)nc(Oc2ccc(Cl)cc2)n1,-1.2
21,CCCn1nc2cc(C(=O)NCc3ccc(OC(F)(F)F)cc3)ccc2c1OCC,-1.1

row,Structure (SMILES),cellular ATP content (survival) [%]
1,Cc1ccc(S(=O)(=O)c2nc(-c3ccccc3)oc2NCc2cccnc2)cc1,3.8
2,Cc1ccc(Nc2nc(-c3ccc(S(=O)(=O)N4CCOCC4)cc3)cs2)cc1Cl,-1.8
3,CC(C)(C)N/N=C/c1c(O)n(-c2ccc(Cl)cn2)c(=O)c2ccccc12,-1.2
4,O=C(Nc1cccc(C2OCCCO2)c1)c1cccs1,-3.3
5,O=C(c1ccc2ccccc2c1)c1c[nH]cc1-c1ccccc1,0.1
6,Cc1ccccc1NC(=O)C12CC3CCC1(C)C3(C)CO2 (configuration not stated),3.2
7,CC12COC3(C(=O)Nc4ccccc4)CC1CCC32C (configuration not stated),0.2
8,CN(C1CCCCC1)S(=O)(=O)c1ccc(NC(=O)CCC(=O)O)cc1,-1.8
9,O=C(N[C@@H](Cc1ccccc1)C(=O)O)c1cccnc1,-0.2
10,O=[N+]([O-])c1ccc(Nc2nc(Cl)nc(NCCO)n2)cc1,-0.9
11,Cc1ccc(S(=O)(=O)N2CCN(C(=O)CSc3nnc(C)c(=O)[nH]3)CC2)cc1,0.3
12,O=C(NC(=S)N1CCN(c2ccccn2)CC1)c1ccco1,-0.1
13,COc1ccccc1NC(=O)C/C(C)=N/NC(=O)COc1c(Br)cc(Br)cc1OC,2.1
14,CCC(=O)N1CCc2cc(S(=O)(=O)CCC(=O)Nc3ccc(CC)cc3)ccc21,-3.3
15,O=c1[nH]c(CSc2nnc(-c3ccccc3)n2C2CCCCC2)nc2ccccc12,0.3
16,CC1C(c2ccccc2)=[N+]([O-])C2(CCCCC2)N1O (configuration not stated),-0.2
17,Cn1c(=O)c2c(nc(CN3CCN(Cc4ccccc4)CC3)n2CCN2CCOCC2)n(C)c1=O,2.6
18,CCOc1ccccc1-n1c(SCC(=O)Nc2nccs2)nnc1-c1ccoc1C,1.4
19,O=c1[nH]c(CCC2CCCC2)nc2ccccc12,-3.1
